Assay [1] in a line: Tanguay_ZF_120hpf_SWIM_legacy: (Legacy) Oregon State University Tanguay Lab 120 Hour Post-fertilization zebrafish Assay for Swim Bladder Malformation (AID 2283654).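 Further: swim bladder malformation in each larva scored yes or no under brightfield.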 In a few lines:
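Tropical 5D embryos dechorionated at 4 hpf; 1 embryo/well from 6 hpf; static, sealed, dark exposure at 28C until 120 hpf; final DMSO 0.64%; 5uM trimethyltin chloride positive control; swim bladder defect recorded yes/no; dead embryos not scored.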

Assay [2] is described as follows: Tanguay_ZF_120hpf_TRUN_legacy: (Legacy) Oregon State University Tanguay Lab 120 Hour Post-fertilization zebrafish Assay for Truncated Body (AID 2283655). In a few lines:
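Truncated body is recorded as a binary endpoint at 120 hpf by brightfield imaging of wild-type 5D larvae. Exposure runs statically from 6 hpf at 28C with 0.64% DMSO; embryos dying earlier are not scored.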

Assay [3] can be described thus: Tanguay_ZF_120hpf_NC_legacy: (Legacy) Oregon State University Tanguay Lab 120 Hour Post-fertilization zebrafish Assay for Notochord and Tail Malformation (AID 2283656). In short, it runs like this: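 Binary scoring of notochord distortion by brightfield microscopy; embryos dying were not scored. Wild-type Tropical 5D embryos, chorion removed, exposed singly and statically from 6 to 120 hpf, 28C, sealed, 0.64% DMSO.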

Assay [4] is described as follows: CCTE_Padilla_ZF_144hpf_TERATOSCORE: (Legacy) CCTE's 144 Hour Post-fertilization zebrafish Assay Teratoscore, Padilla Lab (AID 2283679; active means hit-call score of the fitted dose curve at least 0.9, where 1 is the maximum; inactive means score below 0.9;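 on AC50: zebrafish embryos with chorions exposed by immersion from 6-8 hpf to 5 dpf with daily renewal; teratogenicity score from eye scoring of death hatching and malformations at 144 hpf; higher score means more developmental defects relative to DMSO baseline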). In a few lines:
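Larvae scored by eye at 144 hpf for death, hatching and malformations after a day in clean Hanks'. Before that, daily-renewed exposure at 80 uM (0.4% DMSO, 26C) from roughly 6-8 hpf through 5 dpf, 4 embryos per chemical.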

Assay [5] in a line: Tanguay_ZF_120hpf_TR_legacy: (Legacy) Oregon State University Tanguay Lab 120 Hour Post-fertilization zebrafish Assay for Touch Response (AID 2283667). In a few lines:
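Binary touch-response call at 120 hpf, analysed as gain of signal versus DMSO baseline. Wild-type 5D larvae, static exposure at 28C, 0.64% DMSO final; 5uM trimethyltin chloride as positive control.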

The subject of assay [6] is Thyroperoxidase (TPO), gene 54314. The assay is described as follows: CCTE_Simmons_AUR_rTPO: CCTE's Amplex UltraRed Assay for Thyroperoxidase (TPO) Inhibition, Simmons Lab (AID 2283662).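 Further: potency for loss of signal meaning inhibition of peroxidase activity.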 In a few lines:
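Rat thyroid microsomes (5 ug protein) were incubated with test compound (8 concentrations, 5 nM–87.5 uM final, 0.5% DMSO), 25 uM Amplex UltraRed and 300 uM H2O2 in 200 mM phosphate buffer for 30 min at 37C in the dark; fluorescence read at 544/590 nm.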

Assay [7] in a line: CCTE_Simmons_CellTiterGLO_HEK293T: Viability Assessment in CCTE's Assays for Thyroperoxidase (TPO) Inhibition, Simmons Lab (AID 2283665).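 Further: cells exposed to compound for 24 h before readout; actives reduce ATP signal below DMSO vehicle meaning cytotoxicity.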 In a few lines:
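Cells were seeded overnight, then exposed to an eight-point series up to 87.5 uM final for 24 hours. CellTiter-Glo reagent was added and luminescence read after 20 min, giving ATP-based viability versus DMSO.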

Read-out in assay [8]: solute carrier (SLC10A1), SLC10A1 (gene 6554)
The assay is described as follows: LTEA_HepaRG_SLC10A1: Life Technologies and Expression Analysis (LTEA) Assay for solute carrier (SLC10A1) using HepaRG (AID 2283657; active means hit-call score of the fitted dose curve at least 0.9, where 1 is the maximum; inactive means score below 0.9). To be noted: mRNA level, 48 h; actives raise or lower the signal. In a few lines:
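HepaRG, 48 h exposure, 8-pt half-log curve from 100 uM in 0.5% DMSO, duplicates. Read-out: TaqMan qRT-PCR of SLC10A1 mRNA, normalized to three housekeeping genes. Gain/loss fit vs DMSO baseline.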

Read-out in assay [9]: matrix metalloproteinase-1 (MMP1), MMP1 (gene 4312)
Kind of assay: LTEA_HepaRG_MMP1: Life Technologies and Expression Analysis (LTEA) Assay for matrix metalloproteinase-1 (MMP1) using HepaRG (AID 2283658; active means hit-call score of the fitted dose curve at least 0.9, where 1 is the maximum; inactive means score below 0.9). Particulars: mRNA level, 48 h; actives raise or lower the signal. In short, it runs like this: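 HepaRG, ~100,000 cells/well, 48 h pre-culture; serum-free induction medium; test chemical 8 conc (max 100 uM, half-log), duplicate, 48 h; 0.5% DMSO; qRT-PCR MMP1, housekeeping-normalized; gain/loss fit vs DMSO.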

Read-out in assay [10]: Cytochrome P450 (CYP24A1_1), CYP24A1 (gene 1591)
Kind of assay: LTEA_HepaRG_CYP24A1_1: Life Technologies and Expression Analysis (LTEA) Assay for Cytochrome P450 (CYP24A1_1) using HepaRG (AID 2283671; active means hit-call score of the fitted dose curve at least 0.9, where 1 is the maximum; inactive means score below 0.9). To be noted: mRNA level, 48 h; actives raise or lower the signal. In short, it runs like this:
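Readout is CYP24A1 transcript level by qRT-PCR, normalized to three housekeeping genes, with gain or loss of signal fitted against 0.5% DMSO. Human HepaRG cells received compound for 48 h at up to 100 uM.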

Records with an inconclusive call do not appear. Calls of active or inactive are those of the source. How the source made its calls, unless noted: active means hit-call score of the fitted dose curve at least 0.9, where 1 is the maximum; inconclusive means response in the unintended direction; inactive means score below 0.9.

`N[C@@H](Cc1c[nH]c2ccccc12)C(=O)O`: the result in [1], in assay [2], in assay [3] and in assay [4] was inactive.

As for `CC(=O)O[C@]1(C(C)=O)CC[C@H]2[C@@H]3C=C(Cl)C4=CC(=O)[C@@H]5C[C@@H]5[C@]4(C)[C@H]3CC[C@@]21C`, the call in assay [1] and in assay [5] was inactive.

Consider `CC(C)(O)c1ccc(CNC(=O)c2cccnc2Oc2ccc(F)cc2)cc1`, for which the compound was called inactive in assay [3].

For `CC1=C(C)S(=O)(=O)CCS1(=O)=O`, the call in [1], in [2] and in assay [5] was inactive.

Regarding `C=CCCCCCCCCCCCC`, the outcome in assay [1], in [2], in assay [3], in assay [5] and in assay [4] was inactive.

For the compound `Cc1ccc(-c2cc(C(F)(F)F)nn2-c2ccc(S(N)(=O)=O)cc2)cc1`, the compound was classed as inactive in assay [1], in assay [2], in assay [3] and in [5]. For the same compound, the AC50 in assay [4] was 8.82 µM (active).

For the compound `O=C1CCCCC1`, the outcome in assay [1], in assay [2], in assay [3], in assay [5] and in assay [4] was inactive.

Take `COc1ccc(C(=O)Nc2nc3ccccc3c(NCc3ccccc3)c2C#N)cc1`: the compound was classed as inactive in assay [1] and in assay [3].

`O=C(N[C@@H](c1ccccc1)[C@@H]1CCCCN1)c1cccc(C(F)(F)F)c1Cl`: the result in assay [2], in assay [3] and in assay [5] was inactive.

Take `Cc1ccc(C(C)(C)C)c(O)c1`: the compound was classed as inactive in assay [1], in assay [2] and in [5]. For the same compound, the AC50 in assay [6] was 30 µM (active); in [7], 22.3 µM (active).

As to `CC(N)=O`, the compound was called inactive in [1] and in assay [3].

As to `CCCCC(CC)CO` (configuration not stated), the compound was classed as inactive in assay [1], in [2], in assay [8], in [9] and in [10].

Take `Oc1ccc(O)cc1`: the outcome in [2] and in [5] was inactive. The AC50 was 0.767 µM (active) in assay [6] and 35.4 µM (active) in assay [7].

Consider `CCc1nc(N)nc(N)c1-c1ccc(Cl)cc1`, for which the call in assay [2] and in assay [3] was inactive.

In the case of `CCc1cc(C2=C(C(=O)O)N(c3ccccc3C(F)(F)F)S(=O)(=O)c3ccccc32)cc2c1OCO2`, the call in assay [1], in [2] and in assay [5] was inactive.

Consider `CC(=O)OCC(COC(C)=O)OC(C)=O`, for which the compound was classed as inactive in assay [1] and in assay [3].

With `NC1CCCCC1`, the compound was called inactive in assay [2], in assay [3] and in assay [5].

Consider `CSc1ccc(Oc2ccc(S(N)(=O)=O)cc2CN(C)C)cc1C`, for which the compound was classed as inactive in [1] and in assay [2]. Further, the AC50 in [5] was 50.9 µM (active).

`CC(=O)S[C@H](C(=O)N[C@H]1Cc2ccccc2[C@H]2CCC[C@@H](C(=O)O)N2C1=O)C(C)C`: the result in [1], in assay [2] and in assay [5] was inactive.

For the compound `CC(=O)O`, the outcome in assay [1], in assay [2], in [3] and in [4] was inactive.

For `CN(C)CCCN(C)CCCN(C)C`, the compound was classed as inactive in [1] and in [3].

Take `CC(C)c1cccc(C(C)C)c1`: the compound was classed as inactive in assay [2] and in assay [3].

Turning to `Cn1cnc2c1c(=O)[nH]c(=O)n2C`, the compound was called inactive in [1] and in assay [3].

For `O=Cc1ccccc1C=O`, the outcome in assay [2] and in [3] was inactive. Moreover, the values for the AC50 in assay [6] and in assay [7] were 41.8 µM (active) and 4.91 µM (active), respectively.

As to `CC(C)OC(=O)C(C)(C)Oc1ccc(C(=O)c2ccc(Cl)cc2)cc1`, the compound was classed as inactive in assay [1], in assay [2] and in assay [5].

For `COC(=O)[C@H]1[C@H]2C[C@@H]3c4[nH]c5cc(OC)ccc5c4CCN3C[C@H]2C[C@@H](OC(=O)c2cc(OC)c(OC)c(OC)c2)[C@@H]1OC`, the call in [2], in assay [3] and in [5] was inactive. Also, the AC50 in [6] was 7.3 µM (active); in assay [7] it was 45.3 µM (active).

`O=NO`: in assay [3], the result was inactive.

`C/C=C/C=C/C(=O)O`: the outcome in [1], in [3] and in assay [5] was inactive. Further, the AC50 in assay [6] and in [7] was 48.8 µM (active) throughout.

Consider `Cc1cn([C@H]2C=C[C@@H](CO)O2)c(=O)[nH]c1=O`, for which the call in assay [1] and in assay [3] was inactive.

(Values after PubChem BioAssay (EPA / NIEHS).)
